# Source: the supplement of paper PMC11732987, “Enantioselective OTUD7B fragment discovery through chemoproteomics screening and high-throughput optimisation” (Communications Chemistry, 2025)
# Unmarked numbers belong to inactive results.
# Tests used:
# Experiment in all cases: log2 ratio of Biotin-Ahx-Ub-VS probe labelling (fragment/DMSO); higher = less target engagement (more negative = stronger competition), active = hit call of the paper (q ≤ 0.05, log2 ratio ≤ -1)
# Conditions in all cases: compound concentration: 200 uM; treatment time: 3 h
# OTUD6B = molecular target: T1, OTUD6B (UniProt Q8N6M0)
# T1 sequence (whole entry): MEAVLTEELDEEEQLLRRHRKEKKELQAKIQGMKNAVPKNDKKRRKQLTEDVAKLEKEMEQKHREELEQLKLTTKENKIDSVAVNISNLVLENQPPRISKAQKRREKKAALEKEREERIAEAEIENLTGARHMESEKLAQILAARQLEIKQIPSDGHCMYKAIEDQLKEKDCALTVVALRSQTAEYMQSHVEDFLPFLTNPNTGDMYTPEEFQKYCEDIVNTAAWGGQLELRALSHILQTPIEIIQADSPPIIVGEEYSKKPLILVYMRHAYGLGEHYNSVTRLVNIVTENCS
# How it was run: (§1)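 HEK293T lysate, 495 µg per sample in Tris/CHAPS/IGEPAL buffer with protease inhibitors, was treated in triplicate with fragment at 200 µM or vehicle for 3 h and then with Biotin-Ahx-Ub-VS at 0.5 µM final for 1 h. Labelled DUBs were NeutrAvidin-enriched, digested with LysC and trypsin, and run by diaPASEF LC-MS/MS. Spectronaut label-free quantities were global-median-normalised, and values are average log2 fragment/vehicle ratios by unpaired t-test on proteins with ≥2 unique peptides.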
# OTUD7B = molecular target: T2, OTUD7B (UniProt Q6GQQ9)
# T2 sequence (whole entry): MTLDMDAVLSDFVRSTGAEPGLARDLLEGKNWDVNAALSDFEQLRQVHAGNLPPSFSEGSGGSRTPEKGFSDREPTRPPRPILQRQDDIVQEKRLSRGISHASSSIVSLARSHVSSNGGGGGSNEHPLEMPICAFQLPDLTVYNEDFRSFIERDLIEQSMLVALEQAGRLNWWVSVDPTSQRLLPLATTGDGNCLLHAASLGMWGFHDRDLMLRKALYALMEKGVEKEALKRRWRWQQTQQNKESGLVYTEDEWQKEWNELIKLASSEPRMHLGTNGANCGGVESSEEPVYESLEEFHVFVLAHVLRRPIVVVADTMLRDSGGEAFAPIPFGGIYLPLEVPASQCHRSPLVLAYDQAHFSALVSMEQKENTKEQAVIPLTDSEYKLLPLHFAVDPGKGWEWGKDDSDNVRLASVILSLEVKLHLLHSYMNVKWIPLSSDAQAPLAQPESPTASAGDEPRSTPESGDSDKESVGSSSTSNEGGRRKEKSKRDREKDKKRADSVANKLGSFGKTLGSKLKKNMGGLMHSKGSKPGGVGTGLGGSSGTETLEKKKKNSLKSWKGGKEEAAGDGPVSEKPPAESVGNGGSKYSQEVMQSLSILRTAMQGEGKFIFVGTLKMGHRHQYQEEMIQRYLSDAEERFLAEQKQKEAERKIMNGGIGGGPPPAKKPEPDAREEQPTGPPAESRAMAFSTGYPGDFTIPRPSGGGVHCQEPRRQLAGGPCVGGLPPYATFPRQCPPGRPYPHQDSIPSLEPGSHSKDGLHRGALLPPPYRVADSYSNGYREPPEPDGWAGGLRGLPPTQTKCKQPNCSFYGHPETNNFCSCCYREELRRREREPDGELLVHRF
# How it was run: as §1
# PRPF8 = PRPF8 (UniProt Q6P2Q9)
# How it was run: as §1
# PSMD7 = molecular target: T3, PSMD7 (UniProt P51665)
# T3 sequence (whole entry): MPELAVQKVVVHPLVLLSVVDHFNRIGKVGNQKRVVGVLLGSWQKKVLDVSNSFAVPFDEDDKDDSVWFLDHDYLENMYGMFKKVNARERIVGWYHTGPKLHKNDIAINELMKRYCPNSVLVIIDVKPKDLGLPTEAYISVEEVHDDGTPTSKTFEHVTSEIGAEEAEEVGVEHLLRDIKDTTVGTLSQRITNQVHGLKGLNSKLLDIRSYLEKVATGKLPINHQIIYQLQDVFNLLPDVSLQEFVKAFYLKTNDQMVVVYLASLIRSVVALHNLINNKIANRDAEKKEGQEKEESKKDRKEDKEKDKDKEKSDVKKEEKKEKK
# How it was run: as §1
# UCHL1 = UCHL1 (UniProt P09936)
# UCHL1, sequence (P09936 whole entry, looked up): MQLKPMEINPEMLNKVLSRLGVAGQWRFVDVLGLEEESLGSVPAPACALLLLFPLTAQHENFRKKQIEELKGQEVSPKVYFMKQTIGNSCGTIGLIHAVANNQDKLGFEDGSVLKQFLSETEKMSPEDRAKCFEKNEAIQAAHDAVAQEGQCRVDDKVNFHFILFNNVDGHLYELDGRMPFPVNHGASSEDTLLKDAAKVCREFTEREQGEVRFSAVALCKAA
# How it was run: as §1
# UCHL3 = molecular target: T4, UCHL3 (UniProt P15374)
# T4 sequence (whole entry): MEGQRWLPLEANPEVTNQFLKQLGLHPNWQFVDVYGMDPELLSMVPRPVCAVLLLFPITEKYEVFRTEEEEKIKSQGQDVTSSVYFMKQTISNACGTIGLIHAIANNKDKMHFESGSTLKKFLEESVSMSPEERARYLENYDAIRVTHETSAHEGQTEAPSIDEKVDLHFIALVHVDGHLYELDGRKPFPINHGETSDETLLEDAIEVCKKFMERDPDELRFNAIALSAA
# How it was run: as §1
# UCHL5 = molecular target: T5, UCHL5 (UniProt Q9Y5K5)
# T5 sequence (whole entry): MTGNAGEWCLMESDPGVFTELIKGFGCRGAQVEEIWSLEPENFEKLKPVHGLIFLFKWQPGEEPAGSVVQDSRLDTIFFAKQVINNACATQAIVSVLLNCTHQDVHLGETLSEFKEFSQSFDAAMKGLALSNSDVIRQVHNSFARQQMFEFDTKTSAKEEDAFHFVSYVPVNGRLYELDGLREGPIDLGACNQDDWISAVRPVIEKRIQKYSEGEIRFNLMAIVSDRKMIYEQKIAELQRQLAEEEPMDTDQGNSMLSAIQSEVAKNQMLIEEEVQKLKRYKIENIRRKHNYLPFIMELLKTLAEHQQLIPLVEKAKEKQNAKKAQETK
# How it was run: as §1
# USP10 = USP10 (UniProt Q14694)
# USP10, sequence (Q14694 whole entry): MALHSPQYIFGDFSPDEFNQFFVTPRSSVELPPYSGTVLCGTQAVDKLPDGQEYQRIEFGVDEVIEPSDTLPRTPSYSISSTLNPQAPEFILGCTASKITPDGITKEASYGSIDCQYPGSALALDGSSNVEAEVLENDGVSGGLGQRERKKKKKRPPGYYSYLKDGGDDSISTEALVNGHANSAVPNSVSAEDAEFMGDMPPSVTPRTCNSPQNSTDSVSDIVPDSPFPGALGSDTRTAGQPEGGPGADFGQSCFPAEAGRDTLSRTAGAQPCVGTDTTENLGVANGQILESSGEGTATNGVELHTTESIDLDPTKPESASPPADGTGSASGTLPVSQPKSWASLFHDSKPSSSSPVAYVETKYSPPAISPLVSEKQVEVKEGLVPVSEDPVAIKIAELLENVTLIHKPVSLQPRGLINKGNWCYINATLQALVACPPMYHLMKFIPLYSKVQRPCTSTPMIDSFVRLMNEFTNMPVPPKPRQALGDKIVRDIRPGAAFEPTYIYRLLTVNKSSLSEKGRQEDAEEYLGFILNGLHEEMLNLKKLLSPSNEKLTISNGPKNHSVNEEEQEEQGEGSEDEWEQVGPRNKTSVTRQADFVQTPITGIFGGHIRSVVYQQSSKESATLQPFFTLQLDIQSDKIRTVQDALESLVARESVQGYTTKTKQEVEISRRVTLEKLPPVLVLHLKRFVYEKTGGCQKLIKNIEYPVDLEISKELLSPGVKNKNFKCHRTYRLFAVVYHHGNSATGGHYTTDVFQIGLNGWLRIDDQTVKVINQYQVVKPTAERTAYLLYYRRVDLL
# How it was run: as §1
# USP15 = molecular target: T6, USP15 (UniProt Q9Y4E8)
# T6 sequence (whole entry): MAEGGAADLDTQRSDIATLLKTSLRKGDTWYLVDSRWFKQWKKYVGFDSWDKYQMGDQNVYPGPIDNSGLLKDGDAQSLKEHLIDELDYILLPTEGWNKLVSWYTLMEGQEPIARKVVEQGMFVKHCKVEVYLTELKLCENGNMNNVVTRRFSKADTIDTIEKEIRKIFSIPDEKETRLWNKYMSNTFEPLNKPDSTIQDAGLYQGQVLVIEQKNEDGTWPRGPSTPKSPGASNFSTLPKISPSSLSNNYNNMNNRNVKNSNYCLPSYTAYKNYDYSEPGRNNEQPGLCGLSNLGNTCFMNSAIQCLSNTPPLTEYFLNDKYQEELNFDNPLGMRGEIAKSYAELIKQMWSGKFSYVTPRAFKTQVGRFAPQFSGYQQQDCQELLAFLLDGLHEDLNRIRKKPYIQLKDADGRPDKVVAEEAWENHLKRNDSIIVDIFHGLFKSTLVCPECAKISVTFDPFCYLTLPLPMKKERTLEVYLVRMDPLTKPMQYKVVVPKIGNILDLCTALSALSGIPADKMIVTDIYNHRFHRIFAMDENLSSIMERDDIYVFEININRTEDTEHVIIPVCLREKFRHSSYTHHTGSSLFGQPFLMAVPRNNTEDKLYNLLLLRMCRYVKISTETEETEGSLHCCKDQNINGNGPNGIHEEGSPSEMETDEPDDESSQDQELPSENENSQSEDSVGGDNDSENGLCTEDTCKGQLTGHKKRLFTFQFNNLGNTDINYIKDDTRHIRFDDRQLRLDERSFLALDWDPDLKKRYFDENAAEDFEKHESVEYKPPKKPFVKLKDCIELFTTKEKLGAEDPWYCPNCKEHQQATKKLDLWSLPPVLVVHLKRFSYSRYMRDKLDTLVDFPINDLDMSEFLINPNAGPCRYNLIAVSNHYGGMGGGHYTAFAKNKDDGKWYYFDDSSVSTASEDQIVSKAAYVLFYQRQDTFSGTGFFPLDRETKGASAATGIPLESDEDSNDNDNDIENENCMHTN
# How it was run: as §1
# USP16 = USP16 (UniProt Q9Y5T5)
# USP16, sequence (Q9Y5T5 whole entry, looked up): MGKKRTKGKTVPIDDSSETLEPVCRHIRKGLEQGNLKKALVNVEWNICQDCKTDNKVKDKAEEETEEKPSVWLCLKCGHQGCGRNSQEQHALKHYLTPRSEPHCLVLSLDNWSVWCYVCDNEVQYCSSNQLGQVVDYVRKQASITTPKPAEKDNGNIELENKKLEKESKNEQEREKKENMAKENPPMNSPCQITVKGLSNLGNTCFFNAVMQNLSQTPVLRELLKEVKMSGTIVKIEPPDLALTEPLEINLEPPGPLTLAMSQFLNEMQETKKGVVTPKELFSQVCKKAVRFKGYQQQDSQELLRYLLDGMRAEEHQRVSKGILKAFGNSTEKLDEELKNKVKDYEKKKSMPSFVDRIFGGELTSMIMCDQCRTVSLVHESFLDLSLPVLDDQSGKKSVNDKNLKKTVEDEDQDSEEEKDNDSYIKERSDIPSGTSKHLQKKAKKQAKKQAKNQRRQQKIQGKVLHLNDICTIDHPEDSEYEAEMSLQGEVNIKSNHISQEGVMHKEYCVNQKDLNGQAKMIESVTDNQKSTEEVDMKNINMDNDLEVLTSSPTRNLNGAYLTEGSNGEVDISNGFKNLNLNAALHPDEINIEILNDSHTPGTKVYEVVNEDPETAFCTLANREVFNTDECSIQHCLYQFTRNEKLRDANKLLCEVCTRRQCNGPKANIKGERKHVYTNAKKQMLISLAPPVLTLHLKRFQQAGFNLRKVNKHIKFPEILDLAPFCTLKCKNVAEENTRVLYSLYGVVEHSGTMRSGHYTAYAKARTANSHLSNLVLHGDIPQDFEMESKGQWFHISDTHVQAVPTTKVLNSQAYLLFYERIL
# How it was run: as §1
smiles,measurement,setting,value
Cl.O=C(CCl)N1CCn2cncc2C1,log2 ratio of Biotin-Ahx-Ub-VS probe labelling,OTUD6B,-0.541
same,log2 ratio of Biotin-Ahx-Ub-VS probe labelling,OTUD7B,-0.166
same,log2 ratio of Biotin-Ahx-Ub-VS probe labelling,PRPF8,0.208
same,log2 ratio of Biotin-Ahx-Ub-VS probe labelling,PSMD7,0.0226
same,log2 ratio of Biotin-Ahx-Ub-VS probe labelling,UCHL1,-1.37 (active)
same,log2 ratio of Biotin-Ahx-Ub-VS probe labelling,UCHL3,0.291
same,log2 ratio of Biotin-Ahx-Ub-VS probe labelling,UCHL5,0.0547
same,log2 ratio of Biotin-Ahx-Ub-VS probe labelling,USP10,-0.131
same,log2 ratio of Biotin-Ahx-Ub-VS probe labelling,USP15,-0.372
same,log2 ratio of Biotin-Ahx-Ub-VS probe labelling,USP16,-0.425
